# Laboratory results: PubChem BioAssay (NCI)
# Compounds without any hit were thinned out: in the full panel of roughly 83,000, 20% have a hit.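 Cell lines were cultured in 96-well plates, exposed to a single compound concentration, and assessed for percent growth 48 hours later.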 A number with no mark means an inactive call. The source made the active and inactive calls. Rule for the calls: active = growth percent below 10; inactive = the rest.
# System: UO-31 renal
# Test: NCI-60 one-dose screen, 48 h (100 = growth as untreated, 0 = no growth, -100 = all killed)
# Details: 10 µM unless noted
row,SMILES,growth
1,CCN(CC)CC(=O)Nc1cccc(C(=O)OC(C)C)c1,89.7%
2,CCCCOC(=O)c1ccc(NC(=O)C(C)N2CCOCC2)cc1 (stereo not drawn),88.3%
3,CN1C[C@@H](c2ccc(Cl)cc2)[C@]2(NC(=S)N(c3ccc(F)c(Cl)c3)C2=O)[C@@]12C(=O)NC1C=CC(Cl)=C[C@H]12 (stereo partly drawn),26.1%
4,OC(CBr)c1ccnc2ccccc12 (stereo not drawn),83.4%
5,CCCCNCC(=O)Nc1ccc(C(=O)OCC)cc1,91.8%
6,Nc1nc(Nc2ccc(Cl)cc2)nn1S(=O)(=O)c1ccc(-c2ccc(F)cc2)cc1,57.2%
7,CCCCCOC(=O)c1cccc(NC(=O)CN(CC)CC)c1,89.2%
8,N#Cc1c(N)n2c(nc1=Nc1ccc(Cl)cc1)sc1cc(Cl)ccc12,61.3%
9,CCN(CC)CCOC(=O)Nc1ccccc1Cl,80.4%
10,CCN(CC)c1ccc(Nc2ccc(CC(=O)c3ccccc3)cc2)cc1,71.5%
11,O[C@H]1CO[C@H]2[C@@H]1OC[C@@H]2Oc1ccc(Nc2nc(Nc3ccc(F)c(Cl)c3)ncc2F)cc1Cl,88%
12,CS(=O)(=O)c1ccc(-c2nc3cc(Cl)ccc3n2CC(=O)N/N=C/c2ccc(Cl)cc2)cc1,77.8%
13,COc1cc2c(cc1OC)-c1ccc3cc4c(cc3c1N(CCN(C)C)C2)OCO4,24.2%
14,CC[C@]1(O)C[C@H]2CN(CCc3c([nH]c4ccccc34)[C@@](C(=O)OC)(c3cc4c(cc3OC)N(C=O)[C@H]3[C@@](O)(C(=O)OC)[C@H](OC(C)=O)[C@]5(CC)C=CCN6CC[C@]43[C@@H]65)C2)C1,28.6%
15,CCN(CC)CCCC(C)NCc1ccccc1 (stereo not drawn),83.5%
16,CCOC(=O)c1ccc(NC(=O)CCCN(CC)CC)cc1,88.7%
17,CCC(C)NCc1ccccc1 (stereo not drawn),88%
18,CCCNCC(=O)Nc1ccc(C(=O)OC(C)(C)CC)cc1,86.3%
19,O=C(Nc1ccccc1Cl)OCCN1CCOCC1,92.4%
20,O=C1N(c2ccccc2)C(=S)N[C@]12[C@H](c1ccccc1)C1CCCN1[C@]21C(=O)NC2C=CC(Cl)=C[C@H]21 (stereo partly drawn),71.3%

row,SMILES,growth
1,CCOC(=O)c1c(C)nc2c(c1N)/C(=C/c1ccc(OC)cc1)C(=O)N2Cc1ccc(F)cc1,-38.4% (active)
2,COc1ccc(C2CC(c3cnccn3)=NN2)cc1OC (stereo not drawn),88.7%
3,COc1cc2c(cc1OC)-c1ccc3cc4c(cc3c1N(CCCN(C)C)C2)OCO4,38.7%
4,CCCCCOC(=O)c1ccc(NC(=O)CNCC(C)C)cc1,66.5%
5,COc1cc(-c2cccc([N+](=O)[O-])c2)c(-c2nc(-c3ccccc3)c(-c3ccccc3)n2C2CC2)cc1OC,37.7%
6,N=C(N)c1ccc(-c2ccc(-c3ccc(Cl)cc3Cl)o2)nc1,-16.1% (active)
7,COc1cc(C(=O)/C=C/c2c(-c3ccc(F)cc3)nc3ncccn23)cc(OC)c1OC,35.7%
8,N#Cc1cnn2c(-c3ccc(Cl)cc3)nc(NC3CC3)nc12,69.2%
9,COc1cc(-c2ccc(-c3ccc(C(=N)N)nc3)s2)cc(OC)c1OC,70.5%
10,COc1cc2c(cc1OC)-c1ccc3cc4c(cc3c1N(CCCN1CCCCC1)C2)OCO4,37.6%
11,COc1cccc(CCC2CCCN(c3cc(C)nc(N)n3)C2)c1 (stereo not drawn),35.7%
12,N#Cc1c(N)n2c(nc1=Nc1ccc([N+](=O)[O-])cc1)sc1cc(Cl)ccc12,75.2%
13,CCCc1cc(=O)oc2c3c(c4c(c12)OC(C)(C)C=C4)O[C@@H](C)[C@H](C)C3=O,71.9%
14,Cc1ccc(Nc2ccc(Nc3ccc(C)cc3S(=O)(=O)O)c3c2C(=O)c2ccccc2C3=O)c(S(=O)(=O)O)c1,78.4%
15,O=C(NC1CCOCC1)c1ccc2c(c1)CN(c1ncc(Cc3cccc(-n4cccn4)c3)s1)CC2,64.4%
16,O=S(=O)(Cc1ccccc1)c1nc2ccccc2s1,49.9%
17,COc1cc2c(=O)n(CCCn3ccnc3)c3c4cc5c(cc4ccc3c2cc1OC)OCO5,-27.3% (active)
18,CN(C)c1ccc(-c2cc(-c3ccc(Nc4nc(Nc5ccccc5)nc(Nc5ccc(Cl)cc5)n4)cc3)nc(N)n2)cc1,39%
19,CCOC(=O)c1c(C)[nH]c(C(=O)CCC(=O)OC)c1C,92.7%

# System: TK-10 renal
# Test: as above
# Details: 10 µM unless noted
row,SMILES,growth
1,CCN(CC)CC(=O)Nc1cccc(C(=O)OC(C)C)c1,87.5%
2,CCCCOC(=O)c1ccc(NC(=O)C(C)N2CCOCC2)cc1 (stereo not drawn),97.2%
3,CN1C[C@@H](c2ccc(Cl)cc2)[C@]2(NC(=S)N(c3ccc(F)c(Cl)c3)C2=O)[C@@]12C(=O)NC1C=CC(Cl)=C[C@H]12 (stereo partly drawn),82%
4,OC(CBr)c1ccnc2ccccc12 (stereo not drawn),89.4%
5,CCCCNCC(=O)Nc1ccc(C(=O)OCC)cc1,96.1%
6,Nc1nc(Nc2ccc(Cl)cc2)nn1S(=O)(=O)c1ccc(-c2ccc(F)cc2)cc1,97.3%
7,CCCCCOC(=O)c1cccc(NC(=O)CN(CC)CC)c1,82.9%
8,N#Cc1c(N)n2c(nc1=Nc1ccc(Cl)cc1)sc1cc(Cl)ccc12,108%
9,CCN(CC)CCOC(=O)Nc1ccccc1Cl,86.1%
10,CCN(CC)c1ccc(Nc2ccc(CC(=O)c3ccccc3)cc2)cc1,107%
11,O[C@H]1CO[C@H]2[C@@H]1OC[C@@H]2Oc1ccc(Nc2nc(Nc3ccc(F)c(Cl)c3)ncc2F)cc1Cl,105%
12,CS(=O)(=O)c1ccc(-c2nc3cc(Cl)ccc3n2CC(=O)N/N=C/c2ccc(Cl)cc2)cc1,81.7%
13,COc1cc2c(cc1OC)-c1ccc3cc4c(cc3c1N(CCN(C)C)C2)OCO4,16.6%
14,CC[C@]1(O)C[C@H]2CN(CCc3c([nH]c4ccccc34)[C@@](C(=O)OC)(c3cc4c(cc3OC)N(C=O)[C@H]3[C@@](O)(C(=O)OC)[C@H](OC(C)=O)[C@]5(CC)C=CCN6CC[C@]43[C@@H]65)C2)C1,60.8%
15,CCN(CC)CCCC(C)NCc1ccccc1 (stereo not drawn),83.6%
16,CCOC(=O)c1ccc(NC(=O)CCCN(CC)CC)cc1,88.2%
17,CCC(C)NCc1ccccc1 (stereo not drawn),96.9%
18,CCCNCC(=O)Nc1ccc(C(=O)OC(C)(C)CC)cc1,93%
19,O=C(Nc1ccccc1Cl)OCCN1CCOCC1,92.8%
20,O=C1N(c2ccccc2)C(=S)N[C@]12[C@H](c1ccccc1)C1CCCN1[C@]21C(=O)NC2C=CC(Cl)=C[C@H]21 (stereo partly drawn),113%

row,SMILES,growth
1,CCOC(=O)c1c(C)nc2c(c1N)/C(=C/c1ccc(OC)cc1)C(=O)N2Cc1ccc(F)cc1,-70.8% (active)
2,COc1ccc(C2CC(c3cnccn3)=NN2)cc1OC (stereo not drawn),82.7%
3,COc1cc2c(cc1OC)-c1ccc3cc4c(cc3c1N(CCCN(C)C)C2)OCO4,46.6%
4,CCCCCOC(=O)c1ccc(NC(=O)CNCC(C)C)cc1,98.5%
5,COc1cc(-c2cccc([N+](=O)[O-])c2)c(-c2nc(-c3ccccc3)c(-c3ccccc3)n2C2CC2)cc1OC,66.2%
6,N=C(N)c1ccc(-c2ccc(-c3ccc(Cl)cc3Cl)o2)nc1,61%
7,COc1cc(C(=O)/C=C/c2c(-c3ccc(F)cc3)nc3ncccn23)cc(OC)c1OC,78.2%
8,N#Cc1cnn2c(-c3ccc(Cl)cc3)nc(NC3CC3)nc12,94.2%
9,COc1cc(-c2ccc(-c3ccc(C(=N)N)nc3)s2)cc(OC)c1OC,102%
10,COc1cc2c(cc1OC)-c1ccc3cc4c(cc3c1N(CCCN1CCCCC1)C2)OCO4,73.2%
11,COc1cccc(CCC2CCCN(c3cc(C)nc(N)n3)C2)c1 (stereo not drawn),37.5%
12,N#Cc1c(N)n2c(nc1=Nc1ccc([N+](=O)[O-])cc1)sc1cc(Cl)ccc12,148%
13,CCCc1cc(=O)oc2c3c(c4c(c12)OC(C)(C)C=C4)O[C@@H](C)[C@H](C)C3=O,83.2%
14,Cc1ccc(Nc2ccc(Nc3ccc(C)cc3S(=O)(=O)O)c3c2C(=O)c2ccccc2C3=O)c(S(=O)(=O)O)c1,98.3%
15,O=C(NC1CCOCC1)c1ccc2c(c1)CN(c1ncc(Cc3cccc(-n4cccn4)c3)s1)CC2,81.7%
16,O=S(=O)(Cc1ccccc1)c1nc2ccccc2s1,98%
17,COc1cc2c(=O)n(CCCn3ccnc3)c3c4cc5c(cc4ccc3c2cc1OC)OCO5,35.3%
18,CN(C)c1ccc(-c2cc(-c3ccc(Nc4nc(Nc5ccccc5)nc(Nc5ccc(Cl)cc5)n4)cc3)nc(N)n2)cc1,74.6%
19,CCOC(=O)c1c(C)[nH]c(C(=O)CCC(=O)OC)c1C,84.3%
